The full list was thinned out, with hits kept by preference.
KDM5B inh – Primary screen for KDM5B Histone Demethylases FDH-coupled qHTS. Lysine-specific demethylase 5B (Homo sapiens), Q9UGL1. KDM5B demethylase, FDH-coupled NADH fluorescence (FDH is formaldehyde dehydrogenase). Potency, µM (highest dose often 57.7 µM), actives largely listed as inhibitors. 220,000 tested, 2.6% active; active means well fitted inhibition curve with a large enough effect; further: 0% is about no effect; nearly all actives have a fitted effect of over 70% in size
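Inhibition is measured as reduced NADH fluorescence generation from FDH coupling to formaldehyde release. Truncated KDM5BΔAP at 200 nM final acts on H3K4me3 peptide (12.5 µM in substrate mix) in pH 7.5 HEPES buffer with Tween-20, 30 min, room temperature.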
* hit, by the source's call; i = inactive. Potency means the concentration at half of the fitted maximal effect.

SMILES	KDM5B inh
COc1ccccc1C(=O)N1CCc2nc(C3CC3)nc(-c3ccc(Cl)cc3)c2C1	i
O=[S+]1([O-])NC2(CCN(Cc3cccnc3)CC2)COc2ccccc21	i
O=C(c1ccc2nc(-c3ccccc3)cn2c1)N1C[C@@H]2CCC[C@H]1C2	22µM*
O=C(NCCc1ccncc1)C1CC(=O)N(c2n[nH]c3cccc(F)c23)C1 (stereo not given)	i
Cc1ccc(/C=N/NC(=O)c2cccc(N(C)C)c2)cc1	i
Cn1c(=O)c2c(nc(Cl)n2CC(=O)NCC23CC4CC(CC(C4)C2)C3)n(C)c1=O	i
Cc1ccc(Cn2cc(-c3ccncc3)cc2C(=O)N(C)Cc2ccccc2)cc1	22µM*
COc1ccc(-c2nc(S(=O)(=O)c3ccc4c(c3)OCCO4)c(N3CCN(C)CC3)o2)cc1	i
COc1ccc(-c2cc(C(=O)N3CCOCC3)c3c(C4CCNC4)nn(C)c3n2)cc1 (stereo not given)	79µM*
OCC1(Cc2cccc(Cl)c2)CCCN(Cc2nc(-c3ccc(F)cc3)cs2)C1 (stereo not given)	i
O=C(Cn1ccn2nc(-c3ccc(F)cc3)c(CO)c2c1=O)Nc1ccccc1F	i
CN(Cc1cccc(C(F)(F)F)c1)Cc1nc(-c2ccccc2)no1	i
CCn1nc(CC(C)C)cc1C(=O)N1CCN(S(=O)(=O)CC)CC1	i
CNC(=O)c1cccc(-c2cnc(Nc3ccccc3)c3c2CCO3)c1	32µM*
Cc1noc(C)c1-c1cc(-c2ccc([S+](C)(=O)[O-])cc2)cn2cncc12	32µM*
COc1ccc(F)cc1-c1cccc(C=O)c1	i
O=C1CCC2(CCN(C(=O)C3CCOCC3)CC2)CN1CCc1ccncc1	i
O=C(c1cccc(F)c1)N1CCN(c2cn[nH]c(=O)c2Cl)CC1	i
CC(C)CNC(=O)N1CCOc2ccc(CN3CCOCC3)cc2C1	i
Cc1ccc(CN2C[C@@H](CO)[C@H](c3nc(-c4ccncc4)no3)C2)cc1	i
Cc1[nH]c(=O)c(C#N)cc1C(=O)N1CCC2(CC1)C(=O)Nc1ccccc12	22µM*
CCN(CC)CCNC(=O)NC(=O)c1ccccc1	i
O=C(c1ccoc1)N1CCCn2cc(-c3ccccc3F)nc21	i
COCCn1cnnc1CCNC(=O)c1oc2cc(OC)ccc2c1C	28µM*
CSc1ccc(/C=C2\Cc3ccccc3C2=O)cc1	i
SMILES	KDM5B inh
CC1(c2noc(-c3ccccc3)n2)CCN(C(=O)C2CCN(S(=O)(=O)c3cnc[nH]3)CC2)CC1	i
CCO[C@H]1CN(C(=O)CCc2ccc(-c3ccc(Cl)cc3)[nH]2)C[C@@H]1O	28µM*
COc1ccc2nc(N3C(=O)C(O)=C(C(=O)c4ccco4)C3c3cccc(OC)c3OC)sc2c1 (stereo not given)	i
CC1CCCC(C)N1NC(=S)NCc1ccccc1 (stereo not given)	i
Cc1cccc(C(=O)N2CCN(c3ccc([N+](=O)[O-])c(-n4nc(C)c5ccccc5c4=O)c3)CC2)c1	i
COc1ccccc1-c1nc(C(=O)N(C)C)n2ccncc12	100µM*
CCCc1noc(-c2ccn3c(CNC(=O)c4ccccc4OC)nnc3c2)n1	3.2µM*
CC1=C(C(=O)Nc2ccccc2C(=O)NCCc2ccco2)SCCO1	i
Cc1ccc2c(CSc3nnc(NC4CC4)s3)cc(=O)oc2c1	i
CS(=O)(=O)Cc1cccc(C(=O)NCC(O)c2cccc(Cl)c2)c1 (stereo not given)	i
CCOC(=O)CSC(C(N)=O)c1ccccc1 (stereo not given)	i
Cc1cc(CN2CCC(Cc3ccc(F)cc3)CC2)n(C)n1	i
Cn1ccc2c(C(=O)NCCc3cnc[nH]3)nc(-c3cccnc3)cc21	i
COc1ccc(C(=O)N2CC3CC(C2)[C@H]2CCCC(=O)N2C3)c(OC)n1 (stereo not given in full)	i
c1ccc(CNCC2CCCO2)cc1 (stereo not given)	i
CC(C)(C)c1ccc(C(=O)COC(=O)c2ccc3ccccc3n2)cc1	i
CNCCN1C(=O)CC[C@H]2CN(C(=O)COc3cccnc3)CC[C@H]21	i
CN(C)CCNC(=O)c1nc2nc(-c3ccccc3)c(-c3cccnc3)cc2n1C	20µM*
COC(=O)c1ccc(C2c3c(-c4cccc(OC)c4)n[nH]c(=O)c3Nc3nnnn32)cc1 (stereo not given)	i
CCc1c(C)sc(NC(=O)CCCCl)c1C#N	i
COc1cccc(-c2n[nH]c3c2CC(=O)N(CCc2ccncc2)C3)c1OC	i
COCCN(CCOC)C(=O)c1ccc(Cl)cc1F	i
Cc1ccccc1C(=O)N1CCc2[nH]nc(C(=O)NCCCc3ccccc3)c2C1	i
NC(=O)c1ccc(NC(=O)c2ccc(Cl)c(S(=O)(=O)N3CCc4ccccc4C3)c2)cc1	i
CN(C)S(=O)(=O)N1CCCC(c2nc(-c3ccccc3)no2)CCNC(=O)CC1 (stereo not given)	i
SMILES	KDM5B inh
O=C(NCC(=O)N1CCN(c2ccccn2)CC1)c1cc2ccccc2[nH]1	14µM*
Cc1ccc(-n2c(=O)c3ccc(C(=O)NCc4ccco4)cc3n(Cc3cccc(Cl)c3)c2=O)cc1	i
Cc1ccc2c(=O)cc(C(=O)NCC(c3cccs3)N3CCCCC3)oc2c1C (stereo not given)	i
COCCn1c(CO)nnc1C1CC(NC(=O)c2cn3ccsc3n2)C1 (stereo not given)	i
COCC(=O)N1CCC(c2nn(-c3ccc(Cl)cc3)c(=O)[nH]2)CC1	i
COc1cc(-c2c(NC(=O)c3ccc(F)cc3)oc3ccccc3c2=O)cc(OC)c1OC	i
COc1ccc(-c2cc(C(=O)NCc3ccc(C)cc3)c3cc(C(C)C)ccc3n2)cc1	i
Cc1noc(C)c1[S+](=O)([O-])N1CCCC2(COc3ccccc3C(=O)N2)C1 (stereo not given)	25µM*
CC(CN1CCCCC1)C(=O)O (stereo not given)	i
N#Cc1ccc(CN2CCC(N3CCOC3=O)CC2)cc1	i
O=C1NCCCCCCN(C(=O)c2ccoc2)[C@H]2C[C@H](C(=O)N3CCN(c4ccccn4)CC3)C[C@@H]12	32µM*
Cc1cc(C)n(CCC(=O)N2CCCn3cc(-c4ccccc4)nc32)n1	i
COc1cc(-c2cc3c(nc2-c2ccccc2)nc(C(=O)NC2CCN(C)CC2)n3C)ccn1	i
COc1ccc(-c2nc3c(c(-c4ccccc4)n2)CN(C(=O)c2ccc(F)cc2)CC3)cc1	i
COCC(=O)NC1CCCCCC1	i
COc1cccc(OC)c1C(=O)Nc1ccc2c(c1)CN(Cc1ccccc1F)C(=O)C(C)O2 (stereo not given)	i
O=C(Cc1c[nH]c(=O)[nH]c1=O)NCc1cccnc1Oc1ccccc1F	i
COc1nccnc1NC1CCN(S(=O)(=O)c2ccccc2)CC1	25µM*
COC(=O)[C@@H]1Cc2c([nH]c3ccccc23)[C@H]2C[C@H](NCCNC(C)=O)C[C@@H](c3ccc(C(F)(F)F)cc3)N21	10µM*
N#Cc1ccc(CN2CCC3(CC2)CC(=O)Nc2ccccc2O3)cc1	i
COc1ccc2c(C)c(CC(=O)Nc3ccccc3F)c(=O)oc2c1C	i
O[C@H]1[C@H](NCc2cccc(C(F)(F)F)c2)[C@@H](c2cccnc2)C[C@H]1O	i
CCc1ccc(N2CC(c3noc(-c4ccncc4)n3)CC2=O)cc1 (stereo not given)	i
